ALDH1A1 block: inhibitors of human aldehyde dehydrogenase 1A1. hit rate 7.3% among 220,000. Purified ALDH1A1, NADH fluorescence, propionaldehyde substrate. P00352. Potency, µM (top dose mostly 75.3 µM), most hits filed as inhibitors; active means well fitted inhibition curve with a large enough effect, not every such curve was filed as active; inconclusive means small, poorly fitted or top-dose-only effect, or another doubt; inactive means no such curve, though single readings can be large or run the other way
Lamin A splicing: changes lamin A minigene splicing in HeLa cells; HeLa LMNA splicing GFP/RFP minigene ratio, 48 h; Potency, µM (top dose mostly 46.1 µM), most hits filed as inhibitors; hit rate 0.01% among 200,000; AID 1487; active means well fitted inhibition curve with a large enough effect in the signal ratio, with a control signal flat, not every such curve was filed as active; inconclusive means small, poorly fitted or top-dose-only effect, or effect the other way, or a change in a side signal; the % refers to the signal ratio
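S3 HeLa stable clones carrying a lamin A-EGFP splicing minigene plus DsRed2 were seeded at 600 cells/well in Opti-MEM with 2% FBS, pin-dosed and incubated 48 h at 37°C. Acumen cytometry (488 nm) gave the GFP/RFP total-intensity ratio.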
HttQ103 aggreg: reduces HttQ103-GFP aggregates in PC12 cells. PC12 HttQ103-GFP aggregates, Acumen cytometry, 40 h. Potency, µM (titrated, usually from 46.1 µM), most hits filed as inhibitors. hit rate 1.1% among 220,000; further: nearly all actives have a fitted effect of over 60% in size
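Compounds (qHTS titration) were added to PC12 cells expressing an ecdysone-driven HTT exon 1 Q103–GFP fusion after induction with 100 nM tebufenozide. Aggregate formation was measured as GFP objects in cell lysates.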
HPGD block: blocks human HPGD enzyme activity | purified HPGD, NADH fluorescence kinetic, PGE2 substrate | Potency, µM, most hits filed as inhibitors | hit rate 4.3% among 150,000; active means well fitted inhibition curve with a large enough effect, not every such curve was filed as active; inconclusive means small, poorly fitted or top-dose-only effect, or another doubt; inactive means no such curve, though single readings can be large or run the other way
Target sequence (P15428 whole entry, looked up): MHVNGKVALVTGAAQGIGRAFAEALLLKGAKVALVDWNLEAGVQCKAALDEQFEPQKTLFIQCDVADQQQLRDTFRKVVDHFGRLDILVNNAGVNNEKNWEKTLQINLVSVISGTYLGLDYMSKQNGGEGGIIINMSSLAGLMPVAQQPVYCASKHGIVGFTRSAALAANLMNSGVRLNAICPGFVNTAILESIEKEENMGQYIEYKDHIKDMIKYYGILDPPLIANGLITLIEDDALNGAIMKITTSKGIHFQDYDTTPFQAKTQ
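20 nM HPGD preincubated 15 min at room temperature with compound in 50 mM Tris-HCl pH 8, 0.01% Tween 20. Started with 1 mM NAD+ and 30 uM prostaglandin E2; NADH fluorescence (360/450 nm) read 5 times over 30-s intervals, last minus first.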
KinaseGlo FLuc: blocks Kinase-Glo luciferase, a counter-screen artifact; hit rate 0.28% among 200,000; Potency, µM (top dose mostly 38.3 µM), most hits filed as inhibitors; Kinase-Glo luciferase, ATP luminescence, 8 min; AID 1379; further: nearly all actives have a fitted effect of over 60% in size
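Kinase-Glo luciferase light output from ATP and luciferin was measured with 10 uM ATP, within the enzyme's linear range. Buffer: 50 mM imidazole pH 7.2, 50 mM KCl, 7 mM MgCl2, 0.01% Tween 20, 0.05% BSA; luminescence read after 8 min at ambient temperature.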
HTT ATP protect: cytoprotection in Huntington HTT-Q103 PC12 cell model. PC12 HTT-Q103 induced, cytoprotection, ATP luminescence, 40 h. hit rate 0.14% among 230,000. Potency, µM (titrated, usually from 56.4 µM), usual class: activators. AID 1471; further: nearly all actives have a fitted effect of over 45% in size
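Readout: ATPlite luminescence (ATP level). Model: stable PC12, inducible Htt exon1 Q103-GFP. Inducer: tebufenozide, 100 nM final. Compounds: dose series. No G418 in medium.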
Numbers stand for hits; – = inactive; ? = inconclusive; · = not tested or not shown; [ ] = another dose, or the depositor's remark. A selection: hits, their analogues and other compounds. The true share with any hit is near 9%. Unless noted, the call rests on the fitted dose curve; in most records, active means well fitted curve in the direction sought with a large enough effect; inconclusive means small, poorly fitted or top-dose-only effect, or another doubt; inactive means no such curve, though single readings can be large; an effect the other way counts as inactive or inconclusive.

SMILES	ALDH1A1 block	Lamin A splicing	HttQ103 aggreg	HPGD block	KinaseGlo FLuc	HTT ATP protect
O=C(CSc1ncn[nH]1)Nc1cc(S(=O)(=O)N2CCCC2)ccc1Cl	15.8µM	·	–	·	–	–
Cc1cc(Cl)ccc1OCC(=O)N1CCN(c2ncccn2)CC1	–	?	–	·	–	–[10 µM]
Cc1cc(NC(=O)C2CCCCC2)ncc1NC(=O)c1ccccn1	–	?	–[9.22 µM]	·	–	–[10 µM]
C=C1C(=O)OC2C1CC/C(C)=C/CCC1(C)OC21 (configuration not stated)	?	?	·	–	–	·
CCCOn1c(OCC(C)C)nc2ccccc2c1=O	22µM	–	–	–	–	–[0.074 µM]
CCN(CC)S(=O)(=O)N1CCC(C(=O)NCCC2=CCCCC2)CC1	2.5µM	·	?	·	–	–
Cc1ccc(C)c(Oc2nnnn2-c2ccccc2)c1	–	–	–	–	–	–
O=C(NC(=S)Nc1cccc(C(F)(F)F)c1)c1ccc2nonc2c1	·	·	–[9.22 µM]	·	·	–[10 µM]
O=C(c1cccs1)n1nc(-c2ccco2)nc1SCc1ccccc1	–	–	–	?	–	–
Cc1cnc(NC(=O)c2cncc(Br)c2)s1	–	?	–	·	–	–
CC(=C\C(=O)O)/C(=C/c1ccc(C)o1)C(=O)O	22.4µM	–	?	–	–	·
COc1cc(OC)c(S(=O)(=O)N2CCCCC2)cc1S(=O)(=O)N1CCCCC1	3.5µM	–	–	–	–	–[0.074 µM]
Cc1ccc2c(CC(=O)OC(C)C(=O)NCc3ccc4c(c3)OCO4)coc2c1 (configuration not stated)	–	–	–	14µM	–	–
Cc1ccc(S(=O)(=O)N2C(=O)/C(=C3\SC(=S)NC3=O)c3ccccc32)cc1	·	·	0.79µM	·	·	·
CCNC(=O)CCS(=O)(=O)c1ccc2ccccc2c1	?	–	–	31.6µM	–	–[1.9 µM]
O=C(CC1SC2=NCCN2C1=O)Nc1ccccc1 (configuration not stated)	–	–	–	–	–	–
COc1cc2c(cc1OC)CN(c1nc(CN3CCCCC3)nc3sc4c(c13)CCCC4)CC2	?	?	28.2µM	–	–	·
CN(C)S(=O)(=O)c1cccc(C(=O)OCC(=O)c2ccc3c(c2)NC(=O)CO3)c1	22µM	–	–	–	–	–
Cc1ccc(-c2n[nH]c(=S)c3ccccc23)cc1	0.35µM	–	–	·	–	–[10 µM]
CCCCOC(=O)CSc1nc(N)c(C#N)c(-c2ccc(OCC)cc2)c1C#N	20µM	–	–	–	–	–
COc1ccc(-c2nc3n(c2C)Cc2ccccc2-3)cc1	·	·	–[9.22 µM]	·	·	–[10 µM]
CC(C)CC(=O)Nc1ccc(C(=O)NNC(=S)NC(=O)C2CCCCC2)cc1	–	?	10µM	–	–	–
CCN(CC)S(=O)(=O)c1ccc(N2CCOCC2)c(NC(=O)C2CCCC2)c1	–	–	–	–	–	–[10 µM]
CCSc1nnc(-c2ccc(OC)cc2)o1	?	–	–	–	–	–[1.9 µM]
CCc1ccc(S(=O)(=O)Nc2cc(SCC(=O)O)c(O)c3ccccc23)cc1	14µM	·	–[9.22 µM]	·	–	?
SMILES	ALDH1A1 block	Lamin A splicing	HttQ103 aggreg	HPGD block	KinaseGlo FLuc	HTT ATP protect
COc1ccc(NC(=O)CC2C(=O)N(c3ccccc3)C(=O)N2Cc2ccco2)cc1 (configuration not stated)	–	·	–	·	–	–
COC(=O)c1ccc(C(NC(=O)OCc2ccccc2)/C(I)=C/[C@@H](C)C(=O)NCC2CC2)cc1 (some centres not stated)	–	·	·	14.1µM	–	–
Cc1ccc(S(=O)(=O)CCN2CCN(c3ccccn3)CC2)cc1	13µM	·	–[9.22 µM]	·	·	–[10 µM]
CCSc1nc(O)c(C2OC(=O)c3c2ccc(OC)c3OC)c(=O)n1-c1ccccc1 (configuration not stated)	–	–	–[9.22 µM]	–	–	–
COc1ccc(-n2nc(C(=O)NCC(=O)NCC3CCCO3)c3ccccc3c2=O)c(OC)c1 (configuration not stated)	13µM	–	–	·	·	–
O=C1C=C[C@@H](O)[C@H]2[C@@H]3C(=O)N(C[C@@H]4CCCO4)C(=O)[C@@H]3CC[C@H]12	?	·	·	·	·	–[10 µM]
O=C(O)c1ccc(N2C(=O)c3cccc(Oc4ccc(Cl)cc4)c3C2=O)cc1	–	–	–	1.4µM	–	–[10 µM]
C=CCOc1ccc(C2NC(=S)NC3=C2CCc2ccccc23)cc1 (configuration not stated)	1µM	·	–[9.22 µM]	·	·	–[10 µM]
COC(=O)N1[C@H](C)C=C[C@]1(Cc1ccccc1)C(=O)NCc1ccc(N(C)C)cc1	8.9µM	·	·	–	–	–
COc1ccc(CN2c3cc(S(=O)(=O)N4CCOCC4)ccc3N3CCCC32)cc1 (configuration not stated)	?	–	–	–	–	–
COc1cccc(NC(=O)C(OC(=O)c2ccc([N+](=O)[O-])o2)c2ccccc2)c1 (configuration not stated)	22.4µM	–	–	–	–	·
COc1ccc(C(=O)C(CN2CCOCC2)c2ccccc2)cc1 (configuration not stated)	–	?	·	–	–	22.4µM
Nc1nonc1-c1noc(N2CCCCC2)n1	–	–	–	–	–	–
Cc1ccc(-c2nc3ccccc3s2)cc1NC(=S)NC(=O)c1ccccc1	10µM	–	–	–	–	–
Cc1cc(-c2n[nH]c(=S)n2/N=C/c2ccc(Br)s2)n[nH]1	–	–	?	13µM	–	–[10 µM]
CCOc1ccc(CN2CCc3nc(N4CCN(c5ccccn5)CC4)ncc3C2)cc1OC	·	–	·	·	·	·
C=CCn1c(=NC(=O)c2ccc(S(=O)(=O)N3CCc4ccccc4C3)cc2)sc2cc(S(N)(=O)=O)ccc21	?	–	–	?	–	–[10 µM]
Cn1ccc2c(OCC(=O)NCc3ccc(F)cc3)cccc2c1=O	·	–	·	·	·	·
C=COCCNC(=O)C1CC(=O)N(c2ccc(C)cc2)C1 (configuration not stated)	–	?	–	–	–	–
COc1cc(/C=C2\SC(=S)NC2=O)ccc1OS(=O)(=O)c1ccccc1	6.3µM	?	?	8.9µM	–	–[10 µM]
N#Cc1c(NC(=O)/C=C/c2ccco2)sc2c1CCCC2	31.6µM	?	–	?	–	–[10 µM]
Cc1cc(-n2c(C)cc(C(=O)COc3ccc4ccc(=O)oc4c3)c2C)no1	?	–	–	?	–	–
O=[N+]([O-])c1ccc(SCCc2ccncc2)cc1	7.9µM	·	–[9.22 µM]	·	·	–[10 µM]
